Measurements: PubChem BioAssay (NCATS)
Inconclusive results are not listed. Activity calls are given as the source filed them. Calls come from the whole dose curve; as a rule, active = well fitted inhibition curve with a large enough effect; inconclusive = small, poorly fitted or top-dose-only effect; inactive = flat fitted curve, though single readings scatter.

Tests used:
PAD = experiment: qHTS profiling for inhibitors of Plasmodium falciparum proliferation (AID 504749);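 note: 0% = DMSO vehicle and full inhibition = artemisinin control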; conditions: P. falciparum in erythrocytes, SYBR Green DNA, 72 h; series mostly up to 28.7 µM
Outline: (§1)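 P. falciparum-infected erythrocytes (0.3% parasitemia, 2.5% hematocrit) incubated with compound 72 h at 37 C, 5% CO2. Parasite DNA detected by SYBR Green after lysis, overnight at room temperature; normalised to 0.29 uM artemisinin and DMSO.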

PC15 = experiment: as above; conditions: P. falciparum in erythrocytes, SYBR Green DNA, 72 h; series mostly up to 28.7 µM
Outline: as §1

PC26 = experiment: as above; conditions: P. falciparum in erythrocytes, SYBR Green DNA, 72 h; series mostly up to 28.7 µM
Outline: as §1

PC49 = experiment: as above; conditions: P. falciparum in erythrocytes, SYBR Green DNA, 72 h; series mostly up to 28.7 µM
Outline: as §1

SC27B = experiment: as above; conditions: P. falciparum in erythrocytes, SYBR Green DNA, 72 h; series mostly up to 28.7 µM
Outline: as §1

TAB109 = experiment: as above; conditions: P. falciparum in erythrocytes, SYBR Green DNA, 72 h; series mostly up to 28.7 µM
Outline: as §1

TAB113 = experiment: as above; conditions: P. falciparum in erythrocytes, SYBR Green DNA, 72 h; series mostly up to 28.7 µM
Outline: as §1

TAB165 = experiment: as above; conditions: P. falciparum in erythrocytes, SYBR Green DNA, 72 h; series mostly up to 28.7 µM
Outline: as §1

W2 = experiment: as above; conditions: P. falciparum in erythrocytes, SYBR Green DNA, 72 h; series mostly up to 28.7 µM
Outline: as §1

CRL-7250 = normal cell line; experiment: Cytotoxic Profiling of Annotated Libraries Using Quantitative High-Throughput Screening (AID 1296008); conditions: Five cell lines viability, CellTiter-Glo ATP luminescence, 48-72 h; hits give low values; for max response: % is set by controls: 0 for no effect and ±100 for the full control effect
Outline: (§2)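 Cells exposed to compounds for 48 or 72 hr at 37 degrees Celsius. Viability read as ATP-coupled luminescence with CellTiter-Glo after 10 min at room temperature.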

HEK293 = experiment: as above; conditions: Five cell lines viability, CellTiter-Glo ATP luminescence, 48-72 h; hits give low values
Outline: as §2

HaCat = experiment: as above; conditions: Five cell lines viability, CellTiter-Glo ATP luminescence, 48-72 h; hits give low values
Outline: as §2

KB-3-1 = experiment: as above; conditions: Five cell lines viability, CellTiter-Glo ATP luminescence, 48-72 h, hits give low values
Outline: as §2

NIH3T3 = experiment: as above; conditions: Five cell lines viability, CellTiter-Glo ATP luminescence, 48-72 h; hits give low values
Outline: as §2

HEK293T = experiment: qHTS assay to identify novel small-molecules to repurpose for Merkel cell carcinoma treatment (AID 1296009); conditions: MCC and control cell lines, CellTiter-Glo viability, 72 h; at 44.8 µM (top of the series) unless noted
Outline: (§3)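 Cells were treated for 72 hr at 37 degree celsius with compounds in 8- or 11-point dose response. Viability was read by CellTiter-Glo luminescence, normalized to no-cell (cytotoxicity) and DMSO controls.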

MCC-13 = experiment: as above; conditions: MCC and control cell lines, CellTiter-Glo viability, 72 h; series mostly up to 46 µM
Outline: as §3

MCC-26 = experiment: as above; conditions: MCC and control cell lines, CellTiter-Glo viability, 72 h; series mostly up to 46 µM
Outline: as §3

MKL-1 = experiment: as above; conditions: MCC and control cell lines, CellTiter-Glo viability, 72 h; series mostly up to 46 µM
Outline: as §3

MKL-2 = experiment: as above; conditions: MCC and control cell lines, CellTiter-Glo viability, 72 h; series mostly up to 46 µM
Outline: as §3
Note: nearly all actives have a fitted effect of over 60% in size.

CC(C)=CCC/C(C)=C/CO
inactive: Potency (PAD) | Potency (PC15) | Potency (PC26) | Potency (PC49) | Potency (SC27B) | Potency (TAB109) | Potency (TAB113) | Potency (TAB165) | Potency (W2) | outcome (CRL-7250) | outcome (HEK293) | max response (HaCat) -2.14% | max response (KB-3-1) 8.27% | max response (NIH3T3) -13.7% | outcome (HEK293T) | outcome (MCC-13) | outcome (MCC-26) | outcome (MKL-1) | outcome (MKL-2)

NS(=O)(=O)c1cc(C2(O)NC(=O)c3ccccc32)ccc1Cl (centres undefined)
inactive: max response (CRL-7250) -0.145% | max response (HEK293) -4.45% | max response (HaCat) 3.24% | max response (KB-3-1) -1.8% | outcome (NIH3T3) | outcome (MCC-13) | outcome (MCC-26) | outcome (MKL-1) | outcome (MKL-2)

CCCCCCCCCCCCCCCCN
inactive: Potency (PAD) | Potency (PC15) | Potency (PC26) | Potency (PC49) | Potency (SC27B) | Potency (TAB109) | Potency (TAB165) | Potency (W2) | max response (CRL-7250) -3.5% | outcome (HEK293) | max response (HaCat) -13.8% | max response (KB-3-1) 5.46% | max response (NIH3T3) -1.53% | outcome (HEK293T) | outcome (MCC-13) | outcome (MCC-26) | outcome (MKL-1) | outcome (MKL-2)

O=C(O)CCCc1ccccc1
inactive: Potency (PAD) | Potency (PC15) | Potency (PC26) | Potency (PC49) | Potency (SC27B) | Potency (TAB109) | Potency (TAB113) | Potency (TAB165) | Potency (W2) | max response (CRL-7250) 1.18% | outcome (HEK293) | max response (HaCat) 2.59% | max response (KB-3-1) 18.7% | max response (NIH3T3) -2.38% | outcome (HEK293T) | outcome (MCC-13) | outcome (MCC-26) | outcome (MKL-1) | outcome (MKL-2)

COC(=O)N/N=C/c1c[n+]([O-])c2ccccc2[n+]1[O-]
inactive: max response (CRL-7250) 4.42% | outcome (HEK293) | max response (HaCat) -20.3% | max response (KB-3-1) -2.23% | max response (NIH3T3) -11.1% | outcome (HEK293T) | outcome (MCC-13) | outcome (MCC-26) | outcome (MKL-1) | outcome (MKL-2)

C[C@@H](N)C(=O)O
inactive: Potency (PAD) | Potency (PC15) | Potency (PC26) | Potency (PC49) | Potency (SC27B) | Potency (TAB109) | Potency (TAB113) | Potency (TAB165) | Potency (W2) | max response (CRL-7250) 0.494% | outcome (HEK293) | max response (HaCat) -6.96% | max response (KB-3-1) -23.1% | max response (NIH3T3) -0.0264% | outcome (HEK293T) | outcome (MCC-13) | outcome (MCC-26) | outcome (MKL-1) | outcome (MKL-2)

CNCc1ccccc1
inactive: Potency (PAD) | Potency (PC15) | Potency (PC26) | Potency (PC49) | Potency (SC27B) | Potency (TAB109) | Potency (TAB113) | Potency (TAB165) | Potency (W2) | max response (CRL-7250) 4.71% | outcome (HEK293) | max response (HaCat) -18.5% | max response (KB-3-1) -4.93% | max response (NIH3T3) 1.15% | outcome (HEK293T) | outcome (MCC-13) | outcome (MKL-1) | outcome (MKL-2)

C=CCN1C[C@H](C(=O)N(CCCN(C)C)C(=O)NCC)C[C@@H]2c3cccc4[nH]cc(c34)C[C@H]21
inactive: outcome (CRL-7250) | max response (HEK293) 1.65% | max response (HaCat) -1.25% | max response (KB-3-1) 6.36% | outcome (NIH3T3) | outcome (MCC-13) | outcome (MCC-26) | outcome (MKL-1) | outcome (MKL-2)

Nc1ccc(S(=O)(=O)c2ccc(N)cc2)cc1
inactive: Potency (PAD) | Potency (PC15) | Potency (PC26) | Potency (PC49) | Potency (SC27B) | Potency (TAB109) | Potency (TAB113) | Potency (TAB165) | Potency (W2) | max response (CRL-7250) 2.75% | outcome (HEK293) | max response (HaCat) 2.48% | max response (KB-3-1) -3.79% | max response (NIH3T3) 3.17% | outcome (HEK293T) | outcome (MCC-13) | outcome (MKL-1) | outcome (MKL-2)

CCCCCCCCCCC(CO)CCCCCCCC (centres undefined)
inactive: Potency (PAD) | Potency (PC15) | Potency (PC26) | Potency (PC49) | Potency (SC27B) | Potency (TAB109) | Potency (TAB113) | Potency (TAB165) | max response (CRL-7250) -6.12% | outcome (HEK293) | max response (HaCat) -2.15% | max response (KB-3-1) 12.2% | max response (NIH3T3) 1.86% | outcome (HEK293T) | outcome (MCC-13) | outcome (MCC-26) | outcome (MKL-1) | outcome (MKL-2)

OC[C@@H](O)[C@@H](O)[C@H](O)[C@H](O)CO
inactive: Potency (PAD) | Potency (PC15) | Potency (PC26) | Potency (PC49) | Potency (SC27B) | Potency (TAB109) | Potency (TAB113) | Potency (TAB165) | Potency (W2) | max response (CRL-7250) -5.84% | outcome (HEK293) | max response (HaCat) 0.927% | max response (KB-3-1) 5.16% | max response (NIH3T3) -8.98% | outcome (HEK293T) | outcome (MCC-13) | outcome (MCC-26) | outcome (MKL-1) | outcome (MKL-2)

CCCCCCCCCCCCCCCCC(C(=O)O)C(O)(CC(=O)O)C(=O)O (centres undefined)
inactive: Potency (PAD) | Potency (PC15) | Potency (PC26) | Potency (PC49) | Potency (SC27B) | Potency (TAB109) | Potency (TAB113) | Potency (TAB165) | outcome (CRL-7250) | outcome (HEK293) | max response (HaCat) 2.76% | max response (KB-3-1) 6.88% | max response (NIH3T3) 0.574% | outcome (HEK293T) | outcome (MCC-13) | outcome (MCC-26) | outcome (MKL-1) | outcome (MKL-2)

NCc1ccc(S(N)(=O)=O)cc1
inactive: Potency (PAD) | Potency (PC15) | Potency (PC49) | Potency (SC27B) | Potency (TAB109) | max response (CRL-7250) -8.65% | outcome (HEK293) | max response (HaCat) -6.18% | max response (KB-3-1) -7.46% | max response (NIH3T3) 1.15% | outcome (HEK293T) | outcome (MCC-13) | outcome (MCC-26) | outcome (MKL-1) | outcome (MKL-2)
